For the first experiment, the target named is RSPH9. The experiment is described as follows: pooled miR-30 sensor sort-seq; sequence = guide strand. As to conditions: shRNA.
In the case of TTTAGCTCAACAGGCTCCCTGA, the sensor-assay potency score (higher = more potent) is -0.548.

TTTGGGAATGTCATGCTCCAAG: the sensor-assay potency score (higher = more potent) was -0.888.

With TTATTCTTTAGCTCAACAGGCT, the sensor-assay potency score (higher = more potent) is -0.377.

For TATTTCTTCTTCAAAGACTTTT, the sensor-assay potency score (higher = more potent) is -0.914.

The sequence TCTTATTCTTTAGCTCAACAGG registered a sensor-assay potency score (higher = more potent) of -1.48.

The sequence TATTCTTTAGCTCAACAGGCTC showed a sensor-assay potency score (higher = more potent) of -1.09.

TTCACCTTCATTCACCTTCTGC: the sensor-assay potency score (higher = more potent) is -0.502.

The next experiment concerns the target RTF1. Described as above. To be noted: shRNA.
The sequence TTGAGATTTCTTGTCTAGTTTC returned a sensor-assay potency score (higher = more potent) of -0.921.

In turn, TACAATCTCTTCAATGTCCTGA gave a sensor-assay potency score (higher = more potent) of 0.771.

In turn, TTTCTCTGTCATCTGTTCCAGA showed a sensor-assay potency score (higher = more potent) of -0.00304.

With TTGAGACAAACTCTAAACGGAA, the sensor-assay potency score (higher = more potent) was -0.778.

With TTTTTCTTGATTTCAAATCTTC, the sensor-assay potency score (higher = more potent) is -0.239.

The sequence TACTTTGAACAGATCTTCTGAG showed a sensor-assay potency score (higher = more potent) of 0.376.

With TTTGAGACAAACTCTAAACGGA, the sensor-assay potency score (higher = more potent) is 0.185.

As to ATTGATTTCATCTAGAGTGGGC, the sensor-assay potency score (higher = more potent) was found to be 0.501.

On to TTCGTTTTTCTCGCTCTGCTTT, for which the sensor-assay potency score (higher = more potent) was -0.471.

TTCATCATCAGAGTAGACCTCA had a sensor-assay potency score (higher = more potent) of 0.818.

In the case of TTCTTGATTTCAAATCTTCTTT, the sensor-assay potency score (higher = more potent) is -0.27.

Source of the values: the OligoGym collection.
Further: reference of the scale not given here.
